# Experimental data from PubChem BioAssay (Tox21).
# A number with no mark means an inactive call. Entries that show only a call come without a potency. Activity calls are given as the source filed them. Unless noted, calls follow the shape of the dose curve; as a rule, active = well fitted curve in the direction sought with a large enough effect in the repeat runs; inconclusive = weak or mixed curves; inactive = no such curve, though single readings can be large; an effect the other way counts as inactive or inconclusive.
# Assays:
# [1] = qHTS assay to identify small molecule antagonists of the glucocorticoid receptor (GR) signaling pathway - cell viability counter screen (AID 720693); also: nearly all actives have a fitted effect of over 55% in size
# [2] = qHTS assay for identifying genotoxic compounds that show differential cytotoxicity against isogenic chicken DT40 cell lines with known DNA damage response pathways - wild type cell line (AID 743012); also: nearly all actives have a fitted effect of over 60% in size; also: potency is read from the fitted curve at half-maximal effect
# How it was run: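 Viability of DNA repair-proficient chicken DT40 cells was assessed by CellTiter-Glo luminescence following 40 h compound exposure at 37 C/5% CO2.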
# [3] = qHTS assay to identify small molecule antagonists of the androgen receptor (AR) signaling pathway - cell viability counter screen (AID 743033; also: nearly all actives have a fitted effect of over 45% in size)
# [4] = qHTS assay to identify small molecule antagonists of the androgen receptor (AR) signaling pathway using the MDA cell line - cell viability counter screen (AID 743041; also: nearly all actives have a fitted effect of over 45% in size)
# How it was run: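 Cytotoxicity counter screen: MDA-kb2 AR-luc cells, compound + R1881, 16 h, 37C, 0% CO2; CellTiter-Fluor added at 15.5 h, fluorescence read after 30 min.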
# [5] = system: thyroid hormone receptor (rat, GH3 cells); experiment: qHTS assay to identify small molecule agonists of the thyroid receptor (TR) signaling pathway (AID 743066; calls by dose curve)
# [6] = qHTS assay to identify small molecule antagonists of the estrogen receptor alpha (ER-alpha) signaling pathway - cell viability counter screen (AID 743074; calls by dose curve;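 also: HEK293 cells carrying ER-alpha-UAS-bla reporter stimulated with 17beta-estradiol; nearly all actives have a fitted effect of over 45% in size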)
# [7] = biological target: Estrogen receptor (Homo sapiens) (UniProt P03372); experiment: qHTS assay to identify small molecule agonists of the estrogen receptor alpha (ER-alpha) signaling pathway (AID 743075; calls by dose curve;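 also: HEK293 GripTite cells with ER-alpha and UAS-driven beta-lactamase reporter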)
# [8] = biological target: Estrogen receptor (Homo sapiens) (UniProt P03372); experiment: qHTS assay to identify small molecule agonists of the estrogen receptor alpha (ER-alpha) signaling pathway using the BG1 cell line (AID 743079); also: nearly all actives have a fitted effect of over 20% in size
# [9] = qHTS assay to identify small molecule antagonists of the estrogen receptor alpha (ER-alpha) signaling pathway using the BG1 cell line (AID 743080; calls by dose curve; also: series mostly up to about 70 µM; nearly all actives have a fitted effect of over 25% in size)
# How it was run: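 Antagonist mode: compounds in DMSO were pinned onto BG1-Luc-4E2 cells alongside 17beta-estradiol agonist, incubated 21.5 h, and ERE-driven luciferase measured with ONE-Glo. Cytotoxicity was multiplexed using CellTiter-Fluor fluorescence.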
# [10] = qHTS assay to identify small molecule antagonists of the estrogen receptor alpha (ER-alpha) signaling pathway using the BG1 cell line - cell viability counter screen (AID 743081);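 also: compound given together with 17beta-estradiol as the ER stimulus; nearly all actives have a fitted effect of over 45% in size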; also: potency is read from the fitted curve at half-maximal effect; as to activity change, negative = cytotoxicity: series mostly up to about 70 µM
# Aromatase (Homo sapiens) = Aromatase (Homo sapiens) (UniProt P11511); experiment: qHTS assay to identify aromatase inhibitors (AID 743083); also: series mostly up to about 70 µM; nearly all actives have a fitted effect of over 55% in size
# [11] = qHTS assay to identify small molecule antagonists of the thyroid receptor (TR) signaling pathway - cell viability counter screen (AID 743064); also: nearly all actives have a fitted effect of over 50% in size; also: potency is read from the fitted curve at half-maximal effect
# How it was run: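 Counter screen for cytotoxicity: compound plus T3 (1 nM final) on GH3.TRE-Luc cells, 23.5 h at 37 °C, then fluorescence viability readout with CellTiter-Fluor.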
# [12] = qHTS assay to identify small molecule antagonists of the thyroid receptor (TR) signaling pathway (AID 743065); also: nearly all actives have a fitted effect of over 55% in size; also: potency is read from the fitted curve at half-maximal effect; as to activity, negative = inhibition: series mostly up to about 70 µM
# How it was run: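 GH3.TRE-Luc rat pituitary cells (two TREs driving luciferase) were dosed with compound, then stimulated with 1 nM T3 (final) for 23.5 h at 37 C. ONE-Glo luminescence was the read-out, with CellTiter-Fluor fluorescence as the cytotoxicity counter-screen.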
# [13] = biological target: Estrogen receptor (Homo sapiens) (UniProt P03372); experiment: qHTS assay to identify small molecule antagonists of the estrogen receptor alpha (ER-alpha) signaling pathway (AID 743069; active = well fitted curve in the direction sought with a large enough effect in the signal ratio in the repeat runs, not every such curve was filed as active; inconclusive = weak or mixed curves, or effect the other way; inactive = no such curve, though single readings can be large or run the other way; the % refers to the signal ratio; also: potency is read from the fitted curve at half-maximal effect)
# How it was run: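 Beta-lactamase FRET fluorescence is read after 2 hr at room temperature with LiveBLAzer B/G substrate. Before that, ER-alpha-bla HEK293 cells sit 4 hr after plating, then receive compound plus 17beta-estradiol and incubate 18 hr at 37C.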
# [14] = qHTS assay for identifying genotoxic compounds that show differential cytotoxicity against isogenic chicken DT40 cell lines with known DNA damage response pathways - Rev3 mutant cell line (AID 743014); also: nearly all actives have a fitted effect of over 55% in size; also: potency is read from the fitted curve at half-maximal effect
# [15] = qHTS assay for identifying genotoxic compounds that show differential cytotoxicity against isogenic chicken DT40 cell lines with known DNA damage response pathways - Rad54/Ku70 mutant cell line (AID 743015); also: nearly all actives have a fitted effect of over 60% in size; also: potency is read from the fitted curve at half-maximal effect
# [16] = biological target: Androgen receptor (Homo sapiens) (UniProt P10275); experiment: qHTS assay to identify small molecule agonists of the androgen receptor (AR) signaling pathway (AID 743036; active = well fitted activation curve with a large enough effect in the signal ratio in the repeat runs, with a control signal flat, not every such curve was filed as active; inconclusive = weak or mixed curves, or effect the other way; inactive = no such curve, though single readings can be large or run the other way; the % refers to the signal ratio)
# How it was run: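 In this Tox21 qHTS, 2,000 HEK293 AR-bla cells per well were incubated with compounds for 16 h at 37C and 5% CO2. Fluorescence intensity was recorded 2 h after adding LiveBLAzer B/G FRET substrate at room temperature.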
# [17] = biological target: Androgen receptor (Homo sapiens) (UniProt P10275); experiment: qHTS assay to identify small molecule agonists of the androgen receptor (AR) signaling pathway using the MDA cell line (AID 743040; also: nearly all actives have a fitted effect of over 20% in size)
# How it was run: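 Luciferase read-out, ONE-Glo, 30 min RT. Cells: MDA-kb2 AR-luc, MMTV promoter with AR and GR response elements. Compound exposure 16 h, 37C, 0% CO2, after 5 h pre-incubation. qHTS agonist mode.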
# [18] = biological target: Androgen receptor (Homo sapiens) (UniProt P10275); experiment: qHTS assay to identify small molecule antagonists of the androgen receptor (AR) signaling pathway using the MDA cell line (AID 743042; also: nearly all actives have a fitted effect of over 55% in size)
# How it was run: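 MDA-kb2 breast carcinoma cells carrying MMTV-luciferase (AR/GR responsive) were co-treated with compounds and the agonist R1881 for 16 h at 37C. Inhibition read as ONE-Glo luminescence; CellTiter-Fluor fluorescence measured in parallel for cytotoxicity.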
# [19] = biological target: Androgen receptor (Homo sapiens) (UniProt P10275); experiment: qHTS assay to identify small molecule antagonists of the androgen receptor (AR) signaling pathway (AID 743035; active = well fitted inhibition curve with a large enough effect in the signal ratio in the repeat runs, not every such curve was filed as active; inconclusive = weak or mixed curves, or effect the other way; inactive = no such curve, though single readings can be large or run the other way; the % refers to the signal ratio)
# How it was run: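 Reporter HEK293 cells were exposed to compounds and R1881 overnight (16 h, 37C); beta-lactamase activity was then quantified by FRET fluorescence.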
# Chain of Estrogen receptor (Homo sapiens) (P03372 whole entry, looked up): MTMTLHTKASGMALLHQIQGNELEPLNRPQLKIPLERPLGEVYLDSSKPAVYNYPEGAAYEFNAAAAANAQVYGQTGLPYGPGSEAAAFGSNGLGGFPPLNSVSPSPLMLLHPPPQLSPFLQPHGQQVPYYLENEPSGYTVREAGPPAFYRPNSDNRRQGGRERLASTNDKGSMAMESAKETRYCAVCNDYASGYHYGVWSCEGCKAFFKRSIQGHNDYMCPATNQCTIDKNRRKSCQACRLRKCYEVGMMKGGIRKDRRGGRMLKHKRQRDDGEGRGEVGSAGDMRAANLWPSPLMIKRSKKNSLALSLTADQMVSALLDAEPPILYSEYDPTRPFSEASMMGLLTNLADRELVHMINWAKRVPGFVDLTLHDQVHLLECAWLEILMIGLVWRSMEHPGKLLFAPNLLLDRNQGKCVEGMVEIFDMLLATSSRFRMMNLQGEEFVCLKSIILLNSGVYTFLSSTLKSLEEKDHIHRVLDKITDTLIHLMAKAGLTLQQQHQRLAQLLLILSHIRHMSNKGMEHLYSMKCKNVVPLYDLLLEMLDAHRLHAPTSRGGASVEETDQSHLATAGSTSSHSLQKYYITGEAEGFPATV
# Chain of Androgen receptor (Homo sapiens) (P10275 whole entry, looked up): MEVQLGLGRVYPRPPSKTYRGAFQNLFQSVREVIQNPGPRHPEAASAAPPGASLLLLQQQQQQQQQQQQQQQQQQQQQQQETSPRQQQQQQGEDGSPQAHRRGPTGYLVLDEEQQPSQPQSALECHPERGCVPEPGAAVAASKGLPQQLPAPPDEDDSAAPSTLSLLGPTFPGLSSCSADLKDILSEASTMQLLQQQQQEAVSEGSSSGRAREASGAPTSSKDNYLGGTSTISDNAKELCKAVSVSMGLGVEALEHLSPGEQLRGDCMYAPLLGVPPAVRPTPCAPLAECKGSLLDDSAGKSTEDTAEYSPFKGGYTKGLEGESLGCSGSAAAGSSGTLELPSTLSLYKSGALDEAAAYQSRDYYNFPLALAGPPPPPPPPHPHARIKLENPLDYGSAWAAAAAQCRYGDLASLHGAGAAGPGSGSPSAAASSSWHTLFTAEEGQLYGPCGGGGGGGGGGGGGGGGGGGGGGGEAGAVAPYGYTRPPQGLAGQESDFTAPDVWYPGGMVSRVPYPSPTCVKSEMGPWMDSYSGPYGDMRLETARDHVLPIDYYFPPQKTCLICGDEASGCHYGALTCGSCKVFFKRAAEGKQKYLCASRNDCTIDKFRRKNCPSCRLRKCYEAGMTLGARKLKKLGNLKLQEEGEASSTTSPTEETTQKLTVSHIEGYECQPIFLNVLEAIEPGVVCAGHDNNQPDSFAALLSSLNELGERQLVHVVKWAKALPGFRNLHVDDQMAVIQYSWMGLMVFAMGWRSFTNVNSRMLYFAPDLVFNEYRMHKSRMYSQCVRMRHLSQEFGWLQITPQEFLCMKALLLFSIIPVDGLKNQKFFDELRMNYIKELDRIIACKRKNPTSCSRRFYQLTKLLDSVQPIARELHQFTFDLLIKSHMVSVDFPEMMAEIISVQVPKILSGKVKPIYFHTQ
# Chain of Aromatase (Homo sapiens) (P11511 whole entry, looked up): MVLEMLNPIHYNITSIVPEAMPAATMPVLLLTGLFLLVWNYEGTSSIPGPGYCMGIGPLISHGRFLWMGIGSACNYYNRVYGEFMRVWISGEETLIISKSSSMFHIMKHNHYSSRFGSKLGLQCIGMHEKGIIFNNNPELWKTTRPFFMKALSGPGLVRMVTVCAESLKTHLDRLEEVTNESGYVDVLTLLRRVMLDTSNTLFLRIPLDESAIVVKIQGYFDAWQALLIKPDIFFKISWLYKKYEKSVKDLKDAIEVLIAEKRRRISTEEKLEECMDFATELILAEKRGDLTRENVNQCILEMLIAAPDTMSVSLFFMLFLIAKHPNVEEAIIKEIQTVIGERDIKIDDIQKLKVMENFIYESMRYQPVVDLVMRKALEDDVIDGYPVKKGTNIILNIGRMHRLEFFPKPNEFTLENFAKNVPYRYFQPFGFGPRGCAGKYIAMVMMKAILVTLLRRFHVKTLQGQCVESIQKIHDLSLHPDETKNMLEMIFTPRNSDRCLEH
smiles,measurement,setting,value
Cc1oc(-c2ccccc2)nc1CCOc1cccc2c1ccn2CCC(=O)O,Potency,[1],inactive
same,Potency,[2],inactive
same,Potency,[3],inactive
same,Potency,[4],inactive
same,Potency,[5],inactive
same,Potency,[6],inactive
same,Potency,[7],inactive
same,Potency,[8],inactive
same,Potency,[9],inactive
same,Potency,[10],inactive
same,Potency,Aromatase (Homo sapiens),inactive
NC(N)=NCCC[C@H](N)C(=O)O,Potency,[1],inactive
same,Potency,[2],inactive
same,Potency,[3],inactive
same,Potency,[4],inactive
same,Potency,[11],inactive
same,Potency,[12],inactive
same,Potency,[5],inactive
same,Potency,[13],inactive
same,Potency,[6],inactive
same,Potency,[7],inactive
same,Potency,[8],inactive
same,Potency,[9],inactive
same,Potency,[10],inactive
same,Potency,Aromatase (Homo sapiens),inactive
CC1=CCCC(C)(C)C12CCC(C)O2 (centres undefined),Potency,[1],inactive
same,Potency,[2],24.3 µM (active)
same,Potency,[3],inactive
same,Potency,[4],inactive
same,Potency,[11],inactive
same,Potency,[12],inactive
same,Potency,[5],inactive
same,Potency,[6],inactive
same,Potency,[10],inactive
CN(C)c1ccc(/C=C/c2ccc([N+](=O)[O-])cc2)cc1,"viability change, negative = cytotoxic",[1],6.19% [at 7.04 µM]
same,"activity, negative = cytotoxicity",[14],-15.9% [at 8.53 µM]
same,"activity change, negative = cytotoxicity",[15],1.06% [at 8.55 µM]
same,"activity change, negative = cytotoxicity",[3],7.66% [at 7.04 µM]
same,"viability change, negative = cytotoxic",[4],-4.28% [at 8.47 µM]
same,"activity change, negative = cytotoxic",[11],14.3% [at 8.44 µM]
same,"activity, negative = cytotoxicity",[6],-15.2% [at 6.72 µM]
same,"activity change, negative = cytotoxicity",[10],18.2% [at 8.47 µM]
same,"activity, negative = inhibition",Aromatase (Homo sapiens),68.2% [at 8.47 µM]
c1ccc(-c2ccccn2)nc1,Potency,[1],inactive
same,Potency,[14],24.3 µM (active)
same,Potency,[15],24.3 µM (active)
same,Potency,[3],inactive
same,Potency,[16],inactive
same,Potency,[17],inactive
same,Potency,[4],inactive
same,Potency,[18],inactive
same,Potency,[11],inactive
same,Potency,[12],inactive
same,Potency,[5],inactive
same,Potency,[13],inactive
same,Potency,[6],inactive
same,Potency,[7],inactive
same,Potency,[8],inactive
same,Potency,[9],inactive
same,Potency,[10],inactive
same,Potency,Aromatase (Homo sapiens),inactive
Cc1ccccc1S(=O)(=O)O,Potency,[1],inactive
same,Potency,[14],inactive
same,Potency,[15],inactive
same,Potency,[3],inactive
same,Potency,[4],inactive
same,Potency,[11],inactive
same,Potency,[12],inactive
same,Potency,[5],inactive
same,Potency,[6],inactive
same,Potency,[10],inactive
COc1cc(C(=O)OCCCN2CCCN(CCCOC(=O)c3cc(OC)c(OC)c(OC)c3)CC2)cc(OC)c1OC,Potency,[1],inactive
same,Potency,[2],8.41 µM (active)
same,Potency,[16],inactive
same,Potency,[17],inactive
same,Potency,[4],inactive
same,Potency,[18],inactive
same,Potency,[11],8.41 µM (active)
same,Potency,[12],13.3 µM (active)
same,Potency,[13],inactive
same,Potency,[7],inactive
same,Potency,[10],9.44 µM (active)
same,Potency,Aromatase (Homo sapiens),inactive
CN1C[C@H]2c3ccccc3Oc3ccc(Cl)cc3[C@@H]2C1,Potency,[1],inactive
same,Potency,[2],26.6 µM (active)
same,Potency,[3],inactive
same,Potency,[4],inactive
same,Potency,[11],15 µM (active)
same,Potency,[13],inactive
same,Potency,[6],inactive
same,Potency,[7],inactive
same,Potency,[8],inactive
same,Potency,[9],inactive
same,Potency,[10],inactive
S=C([S-])NCCNC(=S)[S-].[Mn+2],Potency,[1],inactive
same,Potency,[2],61.1 µM (active)
same,Potency,[15],61.1 µM (active)
same,Potency,[3],inactive
same,Potency,[12],inactive
same,Potency,[5],inactive
same,Potency,Aromatase (Homo sapiens),inactive
C[Si](C)(CCCN)O[Si](C)(C)CCCN,Potency,[1],inactive
same,Potency,[2],inactive
same,Potency,[3],inactive
same,Potency,[4],inactive
same,Potency,[11],inactive
same,Potency,[13],inactive
same,Potency,[6],inactive
same,Potency,[7],inactive
same,Potency,[8],inactive
same,Potency,[9],inactive
same,Potency,Aromatase (Homo sapiens),inactive
C=C(C)C(=O)OCC,Potency,[1],inactive
same,Potency,[2],inactive
same,Potency,[4],inactive
same,Potency,[11],inactive
same,Potency,[12],inactive
same,Potency,[5],inactive
same,Potency,[13],inactive
same,Potency,[6],inactive
same,Potency,[7],inactive
same,Potency,[8],inactive
same,Potency,[9],inactive
same,Potency,[10],inactive
same,Potency,Aromatase (Homo sapiens),inactive
OC(CN1CCC(Cc2ccc(F)cc2)CC1)c1ccc(Cl)cc1 (centres undefined),Potency,[1],inactive
same,Potency,[14],1.68 µM (active)
same,Potency,[3],inactive
same,Potency,[19],inactive
same,Potency,[16],inactive
same,Potency,[17],inactive
same,Potency,[4],inactive
same,Potency,[18],inactive
same,Potency,[5],inactive
same,Potency,[6],inactive
same,Potency,[10],inactive
same,Potency,Aromatase (Homo sapiens),inactive
Cc1cccc(C)c1OCC(=O)N[C@@H](Cc1ccccc1)[C@@H](O)C[C@H](Cc1ccccc1)NC(=O)[C@H](C(C)C)N1CCCNC1=O,Potency,[1],inactive
same,Potency,[2],16.8 µM (active)
same,Potency,[15],11.9 µM (active)
same,Potency,[17],inactive
same,Potency,[13],21.3 µM [inconclusive] (active)
same,Potency,[7],inactive
same,Potency,[8],inactive
same,Potency,[9],inactive
COc1ccc(C)cc1[N+](=O)[O-],Potency,[1],inactive
same,Potency,[2],inactive
same,Potency,[3],inactive
same,Potency,[11],inactive
same,Potency,[12],inactive
same,Potency,[5],inactive
same,Potency,[6],inactive
same,Potency,[10],inactive
same,Potency,Aromatase (Homo sapiens),inactive
C1CCCNCCC1,Potency,[1],inactive
same,Potency,[14],inactive
same,Potency,[15],inactive
same,Potency,[3],inactive
same,Potency,[4],inactive
same,Potency,[12],inactive
same,Potency,[5],inactive
same,Potency,[6],inactive
same,Potency,[10],inactive
same,Potency,Aromatase (Homo sapiens),inactive
CCC(Cl)CCC(Cl)C(Cl)CC(Cl)C(Cl)C(Cl)CCl (centres undefined),Potency,[1],inactive
same,Potency,[14],inactive
same,Potency,[15],inactive
same,Potency,[3],inactive
same,Potency,[11],inactive
same,Potency,[12],inactive
same,Potency,[5],inactive
same,Potency,[6],inactive
same,Potency,[10],inactive
same,Potency,Aromatase (Homo sapiens),inactive
CCN(CC)CCOC(=O)C(Cc1cccc2ccccc12)CC1CCCO1 (centres undefined),Potency,[1],inactive
same,Potency,[14],inactive
same,Potency,[15],inactive
same,Potency,[3],inactive
same,Potency,[4],inactive
same,Potency,[11],inactive
same,Potency,[6],inactive
same,Potency,[10],inactive
same,Potency,Aromatase (Homo sapiens),inactive
CC[N+]1(CC)CCC(=C(c2ccccc2)c2ccccc2)C1C (centres undefined),Potency,[1],inactive
same,Potency,[2],8.41 µM (active)
same,Potency,[3],inactive
same,Potency,Aromatase (Homo sapiens),inactive
CC(=O)c1ccc2c(c1)N(CCCN(C)C)c1ccccc1S2,Potency,[1],inactive
same,Potency,[2],12.7 µM (active)
same,Potency,[3],inactive
same,Potency,[4],inactive
same,Potency,[11],10.1 µM (active)
same,Potency,[12],10.1 µM (active)
same,Potency,[13],inactive
same,Potency,[6],inactive
same,Potency,[7],inactive
same,Potency,[8],inactive
same,Potency,[9],inactive
same,Potency,[10],inactive
